Screen size: about 16,000 compounds; about 2,600 (16%) were called active. Inconclusive results (about 20%) are left out. The list is a sample of the results. Values without a mark were called inactive. The call rests on the fitted dose curve; in most records, active means well fitted curve in the direction sought with a large enough effect; inconclusive means small, poorly fitted or top-dose-only effect, or effect the other way; inactive means no such curve, though single readings can be large or run the other way.
On the % scale 0 is the no-effect control and ±100 the full control effect.

For the test, the target named is Cytochrome P450 2D6 (Homo sapiens) (UniProt P10635). Nature of the test: Cytochrome panel assay with activity outcomes. The note with it: recombinant CYP, pro-luciferin dealkylation, luminescence, p450-cyp2d6; series mostly up to 57.1 µM.
Cytochrome P450 2D6 (Homo sapiens), sequence (P10635 whole entry, looked up): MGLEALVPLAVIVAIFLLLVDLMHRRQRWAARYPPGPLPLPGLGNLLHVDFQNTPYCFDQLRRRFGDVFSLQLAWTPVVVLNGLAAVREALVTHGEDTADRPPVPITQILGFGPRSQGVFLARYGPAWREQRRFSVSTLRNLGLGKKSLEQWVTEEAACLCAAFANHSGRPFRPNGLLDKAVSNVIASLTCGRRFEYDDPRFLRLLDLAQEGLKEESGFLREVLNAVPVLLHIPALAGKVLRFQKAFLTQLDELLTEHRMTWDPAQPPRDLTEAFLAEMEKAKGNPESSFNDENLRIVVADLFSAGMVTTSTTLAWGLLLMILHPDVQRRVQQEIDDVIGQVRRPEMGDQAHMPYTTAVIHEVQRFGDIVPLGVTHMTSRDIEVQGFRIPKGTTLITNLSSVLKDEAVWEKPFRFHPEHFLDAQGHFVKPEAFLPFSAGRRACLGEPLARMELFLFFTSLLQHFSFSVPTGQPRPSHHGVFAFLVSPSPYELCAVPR
Usually AC50 stands for the concentration at which the activity in the assay is half-maximal. In the case of `CCOC(=O)c1cnc2c(cnn2CC)c1NN=C(C)C`, the AC50 result is “inactive”.

As for `C=C(C)[C@@H]1CC=C(C(=O)O)CC1`, the AC50 result was “inactive”.

As to `CN[C@H](CC(=O)O)C(=O)O`, the AC50 result was “inactive”.

Turning to `CO[C@@H]1COC(=O)[C@@H](CCSC)NC(=O)C/C=C\[C@@H](C)COC(=O)CCC[C@H]1C`, the activity, negative = inhibition was 6.34% [at 11.4 µM].

With `CS(=O)(=O)N1CCC2(CC1)CN(C(c1ccccc1)c1ccccc1)C2`, the concentration at half-maximal activity (AC50) was 2.51 µM (active).

Regarding `CCC1C(=O)OCC1Cc1cncn1C` (configuration not stated), the AC50 result was “inactive”.

For `CCOc1ccc(NC2=NCC(=O)N2Cc2cccs2)cc1`, the AC50 is 7.08 µM (active).

`COc1ccc(-n2c(=O)cnc3cnc(N(C)C)nc32)cc1`: the AC50 entry is “inactive”.

`O=C(Nc1cccc(F)c1)N1CC2(CCN(C(=O)c3cc(C(F)(F)F)cc(C(F)(F)F)c3)CC2)C1`: the AC50 result was “inactive”.

As to `CO[C@@H]1COC(=O)C/C=C\[C@@H](C)COC(=O)[C@H](Cc2ccccc2)NC(=O)C/C=C\[C@H]1C`, the activity, negative = inhibition was -17% [at 11.4 µM].

In the case of `CCOC(=O)CCN1C(=O)[C@H]2[C@H]3[C@H](O)[C@H](O)C/C(=N/OC/C=C(\C)CCC=C(C)C)[C@H]3CC[C@@H]2C1=O`, the activity, negative = inhibition was 1.08% [at 11.4 µM].

`COc1ccc2oc(-c3ccc(C)c(NC(=O)CSc4ccc(Cl)cc4)c3)nc2c1`: the concentration at half-maximal activity (AC50) was 2.51 µM (active).

With `COc1ccc(CNc2ccnc(-c3ccc(N(C)C)cc3)n2)c(OC)c1`, the AC50 is 12.6 µM (active).

Consider `Cn1c[n+](C)cc1/C=N/O`, for which the AC50 result is “inactive”.

`CC(C)C[C@H]1C(=O)N2CCC[C@@H]2[C@]2(O)O[C@](NC(=O)[C@H]3C=C4c5cccc6[nH]c(Br)c(c56)C[C@H]4N(C)C3)(C(C)C)C(=O)N12`: the AC50 entry was “inactive”.

Take `Cn1cnc2c(NCc3ccccc3)nc(NCCO)nc21`: the AC50 was 1.26 µM (active).

`COc1cc(/C=C\c2ccc(OC)cc2OC)cc(OC)c1`: the AC50 result was “inactive”.

On to `Cc1cc(C)c(C#N)c(Oc2ccccc2)n1`, for which the AC50 result was “inactive”.

As to `CCn1c(=O)cc(SCC(=O)N2CCN(C(=O)c3ccco3)CC2)c2ccccc21`, the AC50 entry was “inactive”.

`COC(=O)[C@@]1(Cc2ccc(F)cc2)[C@H]2c3cc(C(=O)N4CCCC4)n(Cc4ccccc4)c3C[C@H]2CN1C(=O)c1ccccc1`: the AC50 entry is “inactive”.

`O=C(Nc1ccccc1)N[C@H]1C[C@H](C(=O)O)Nc2cc(Cl)cc(Cl)c21`: the AC50 was 12.6 µM (active).

On to `COc1ccc(OC)c(N(CC(=O)N2CCc3ccccc3C2)S(C)(=O)=O)c1`, for which the AC50 entry is “inactive”.

As to `Oc1cc(CN2COc3ccccc32)c(O)cc1CNC1CCCCC1`, the activity, negative = inhibition is -11.4% [at 11.4 µM].

For the compound `Cc1cc(C)cc(-n2nnnc2-c2cn(C)nc2C(F)(F)F)c1`, the AC50 entry was “inactive”.

Regarding `Cc1ccc(CN2CC34C=CC(O3)C(C(=O)NCc3ccco3)C4C2=O)cc1` (configuration not stated), the AC50 result was “inactive”.

Turning to `COc1ccc(CNc2nc(-c3ccc(C(=O)N(C)C)cc3)nc3ccccc23)c(OC)c1`, the AC50 entry is “inactive”.

On to `COc1ccc(CNC(=O)c2csc(Cc3ccc(OC)cc3)n2)cc1`, for which the AC50 entry was “inactive”.

Turning to `CCOc1nc(NC(C)C)nc(NC(C)C)n1`, the AC50 result was “inactive”.

With `Oc1ccc(Cl)cc1Cc1cc(Cl)cc(Cc2cc(Cl)ccc2O)c1O`, the activity, negative = inhibition was -10.5% [at 11.4 µM].

Consider `CN(C)CC(CN(C)C)c1ccccn1`, for which the activity, negative = inhibition is 6.41% [at 11.4 µM].

With `Cc1cc(C)c(C#N)c(SCS(=O)c2ccc(C(C)(C)C)cc2)n1` (configuration not stated), the AC50 entry is “inactive”.

Regarding `COCCSc1nnc(NC(=O)C(C)(C)C)s1`, the AC50 entry was “inactive”.

Consider `O=C(Nc1nc(-c2ccccc2)cs1)c1cccc([N+](=O)[O-])c1`, for which the AC50 result was “inactive”.

Consider `Cc1noc(NS(=O)(=O)c2cccc3c(N(C)C)cccc23)c1C`, for which the AC50 result is “inactive”.

`COCCNC(=O)CSc1nc2ccc(N3CCOCC3)cc2c(=O)n1Cc1ccc(OC)cc1`: the AC50 result was “inactive”.

With `O=C(O)C[C@H](Cc1ccccc1)C(=O)O`, the activity, negative = inhibition is 6.15% [at 11.4 µM].

As for `C/C(=N\NC(=O)c1cccc(Br)c1)c1ccc(Br)cc1`, the AC50 result was “inactive”.

On to `Cc1ccc(C(=O)N2CCN(c3cc(=O)[nH]nc3-c3ccccc3)CC2)cc1`, for which the AC50 entry is “inactive”.

For the compound `CNc1cc(NS(=O)(=O)c2ccc(N)cc2)nc(NC)n1`, the AC50 result is “inactive”.

Take `CS(=O)(=O)N1CCC[C@@]2(CCN(C(=O)Nc3ccccc3)C2)C1`: the AC50 entry was “inactive”.

On to `CN1c2ccccc2Oc2c(c(=O)n(C)c(=O)n2C)C1c1cccc([N+](=O)[O-])c1` (configuration not stated), for which the AC50 result was “inactive”.

In the case of `Cc1ccc(CNC(=O)CCc2c(C)nc3ncnn3c2C)cc1`, the AC50 result is “inactive”.

`CN1CCN(c2ccc([N+](=O)[O-])cc2S(=O)(=O)N2CCOCC2)CC1`: the AC50 entry is “inactive”.

Consider `O=C(NCc1ccccc1)C12CN(Cc3ccccc3)CC1C(c1cccc([N+](=O)[O-])c1)=NO2` (configuration not stated), for which the AC50 was 5.01 µM (active).

For the compound `O=C(Nc1cccc2nsnc12)c1ccc(-c2cccc(Cl)c2)o1`, the AC50 entry was “inactive”.

As to `Cc1cc(C)n2nc(SCc3cc(=O)oc4ccc5ccccc5c34)nc2n1`, the AC50 entry was “inactive”.

Regarding `CNc1ncnc2c1ncn2[C@@H]1O[C@@H](CO)[C@H](O)[C@@H]1O`, the AC50 entry was “inactive”.

For the compound `COCCn1c(=O)c(-c2ccccc2)nc2cnc(OC)nc21`, the AC50 entry was “inactive”.

Consider `CCCC[C@H](CC)CN=C(N)NC(N)=NCCCCCCN=C(N)NC(N)=NC[C@@H](CC)CCCC`, for which the AC50 is 3.16 µM (active).

Turning to `COc1cccc2c1C(=O)c1c(O)c3c(c(O)c1C2=O)C[C@](O)(C(=O)CO)C[C@H]3O[C@@H]1C[C@H](N)[C@H](O)[C@H](C)O1`, the AC50 result is “inactive”.

In the case of `COC(=O)N1CCC2(CC1)CN(C(c1ccccc1)c1ccccc1)C2`, the AC50 is 0.794 µM (active).

As to `Cc1ccc(S(=O)(=O)N(C)CC(=O)O/N=C(\N)c2ccccn2)cc1`, the AC50 entry was “inactive”.

Turning to `O=C(c1cnccn1)N1CCC2(CCN(Cc3nccs3)CC2)CC1`, the AC50 result is “inactive”.

With `O=C1c2ccccc2C2=Nc3ccccc3SC(c3ccccc3F)C12` (configuration not stated), the AC50 result is “inactive”.

Take `O=C(NNC(=O)c1sc2ccccc2c1Cl)Nc1ccc(Cl)cc1`: the AC50 entry is “inactive”.

As for `Cc1cnc(CNc2cc(-c3ccc(C(=O)N(C)C)cc3)ncn2)cn1`, the AC50 entry was “inactive”.

Turning to `CCOc1ccc(-c2nn(-c3ccccc3)cc2/C=C2\SC(N)=NC2=O)cc1C`, the AC50 result is “inactive”.

For `COc1ccc2[nH]cc(CCNc3ncncc3-c3ccccc3CN(C)C)c2c1`, the AC50 is 10 µM (active).

In the case of `COc1ccc(-c2nc3cnc(Oc4cccc(Cl)c4)nc3n(C[C@H]3CCCO3)c2=O)cc1`, the AC50 entry was “inactive”.

`C=CCCCCCCCCC(=O)Nc1c[nH]c(=O)[nH]c1=O`: the AC50 result was “inactive”.

As for `CCCCNS(=O)(=O)c1ccc(OC)c(Cl)c1Cl`, the AC50 result was “inactive”.

In the case of `C=C(CC)C(=O)c1ccc(OCC(=O)O)c(Cl)c1Cl`, the activity, negative = inhibition was 1.74% [at 25.6 µM].

As to `CCn1c(C)cc(/C=C2\NC(=O)N(Cc3ccc(Cl)cc3)C2=O)c1C`, the AC50 entry is “inactive”.

Regarding `CCCc1cc(C(=O)Cc2nc3ccccc3s2)c(O)cc1O`, the AC50 is 1.41 µM (active).

For the compound `COc1ccc(N(C(=O)Cn2nnc3ccccc32)C2(C(=O)NC3CCCC3)CCCCC2)cc1`, the AC50 is 11.2 µM (active).

For `COC(=O)[C@H](C)[C@@H]1C[C@@]1(C)[C@@H](NC(=O)OCc1ccccc1)c1ccccc1`, the AC50 result was “inactive”.

For `O=C(ON=C1CCN(S(=O)(=O)c2ccccc2)CC1)c1ccccc1`, the AC50 entry was “inactive”.

Turning to `CN1CCN(c2ncc3ncc(=O)n(-c4ccccc4)c3n2)CC1`, the AC50 entry was “inactive”.

For `Cc1ccc(C(=O)CN(C(=O)c2ccc(Cl)cc2)N2C(=O)c3ccccc3C2=O)cc1`, the AC50 entry was “inactive”.

Consider `Cc1cc(Nc2ccc(Cl)cc2)nc(N)n1`, for which the AC50 entry was “inactive”.

For the compound `CCCCCCCCn1cc(C(C)=O)c(=O)[nH]c1=O`, the AC50 result was “inactive”.

As to `COc1ccc(NC(=O)N2CC[C@@]3(CCCN(C(C)=O)C3)C2)cc1`, the AC50 result was “inactive”.

Turning to `O=C(Nn1cnc2ccccc2c1=O)c1ccc(F)cc1Cl`, the AC50 is 28.2 µM (active).

For `O=C(CSc1nncn1-c1ccccc1)Nc1ccc(N2CCOCC2)cc1`, the AC50 entry is “inactive”.

Turning to `Cc1ccc(C(CC(=O)c2ccco2)SCCO)cc1` (configuration not stated), the AC50 result was “inactive”.

As for `COCC(=O)N1CCC2(CC1)CCN(c1cccc(-c3ccccc3)c1)CC2`, the AC50 entry is “inactive”.

As for `N#Cc1ccc(Oc2nc(C(N)=O)cc(-c3ccccc3)n2)cc1`, the AC50 entry is “inactive”.

As to `Clc1ccc(/C=N/c2c(-c3ccc(Cl)cc3)nc3n2CCS3)cc1`, the AC50 result was “inactive”.

For the compound `CN(C)CCCN1c2ccc3ccccc3c2Sc2cccc(Cl)c21`, the AC50 was 0.501 µM (active).

With `COCCNc1nc(-c2ccccc2Cl)nc2ccccc12`, the AC50 entry was “inactive”.

Turning to `O=C(C1CCN(S(=O)(=O)c2cccc3nsnc23)CC1)N1CCN(c2ccccc2F)CC1`, the AC50 result was “inactive”.

On to `CCN(CC)S(=O)(=O)c1cc(C(=O)Nc2ccccc2C(=O)O)ccc1OC`, for which the AC50 entry is “inactive”.

In the case of `CC(=O)c1cn(CCCCCCCCCCn2cc(C(C)=O)c(=O)[nH]c2=O)c(=O)[nH]c1=O`, the AC50 result is “inactive”.

In the case of `O=C(CCc1nc2ccccc2c(=O)[nH]1)OCC(=O)N1CCN(S(=O)(=O)c2ccccc2)CC1`, the AC50 result was “inactive”.

For the compound `COc1ccc(NC(=O)N2CCC3(CC2)CCN(C(=O)c2ccco2)CC3)cc1`, the AC50 entry is “inactive”.

With `COc1nc(Cl)nc(Cl)c1Cl` (tested in a mixture with another compound), the activity, negative = inhibition is 10.4% [at 11.4 µM].

Take `COc1ccc(CNc2ncncc2-c2ccc3c(c2)OCO3)c(OC)c1`: the half-maximal activity concentration (AC50) was 0.794 µM (active).

As for `CCOC(=O)N/N=C1/C[C@@H](O)[C@@H](O)[C@@H]2[C@@H]3C(=O)N(c4cccc(Oc5ccccc5)c4)C(=O)[C@H]3CC[C@@H]12`, the activity, negative = inhibition is 4.14% [at 11.4 µM].

With `CCOc1ccc(-n2ccnc2SCC(=O)Nc2nnc(CC)s2)cc1`, the AC50 entry was “inactive”.

In the case of `COCCCNC(=O)C1CC(=O)N(CCc2ccc(OC)c(OC)c2)C1` (configuration not stated), the AC50 entry is “inactive”.

For the compound `CC(=O)Nc1cc(S(=O)(=O)Nc2ccccc2)c(C)cc1C`, the AC50 entry is “inactive”.

For `Cc1nn(C)c(Cl)c1NC(=O)OCc1ccc(F)cc1`, the AC50 result is “inactive”.

Consider `Cc1ccc(NC(=O)c2ccc(CSc3nnc(-c4ccncc4)n3C)cc2)cc1`, for which the AC50 result is “inactive”.

Turning to `CCCOC(=O)c1ccc(NC(=O)c2cn(CC)c3nc(C)ccc3c2=O)cc1`, the AC50 entry is “inactive”.

As to `Cc1ccc2[nH]c(-c3ccccc3)c(CN(C)C)c(=O)c2c1`, the AC50 is 0.0316 µM (active).

As to `CS(=O)(=O)N1CCC2(CCN(C(=O)Nc3cccc(F)c3)CC2)CC1`, the AC50 result is “inactive”.

Consider `COC(=O)CSc1nnc(CNc2ccc(Cl)cc2)n1-c1ccccc1`, for which the AC50 entry is “inactive”.

Consider `COCC(=O)N1CCC2(CCN(Cc3ccncc3)CC2)CC1`, for which the AC50 is 6.31 µM (active).

With `Cn1c(=O)cc(SCC(=O)NCCN2CCN(c3ccccc3F)CC2)c2cc(Cl)ccc21`, the half-maximal activity concentration (AC50) was 14.1 µM (active).

On to `O=C(c1c(O)c2ccc(Cl)cc2[nH]c1=O)C1CC1`, for which the AC50 was 0.1 µM (active).

Turning to `C[C@@]1(C(NC(=O)c2cccs2)c2ccc(-c3ccccc3)cc2)C[C@H]1C1CCCCC1` (some centres not stated), the AC50 result is “inactive”.

`CCNc1ncc2nc(-c3ccc(OC)cc3)c(=O)n(-c3ccc(OC)cc3)c2n1`: the AC50 result was “inactive”.

The values are drawn from PubChem BioAssay AID1851 (National Center for Advancing Translational Sciences (NCATS), 2009).
